What all share (assay): DAPPL (digital affinity profiling via proximity ligation, sequencing); 10 mM Tris-HCl pH 7.5, 50 mM NaCl, 1 mM DTT, 4% glycerol, room temperature, 30 min; GST-TFs on glutathione beads, 16-mer random dsDNA library, 0.1% formaldehyde crosslink after washing; high values mean tight binding
One experiment concerns the target T1, FEV (Homo sapiens, UniProt Q99581 1-238).
T1 sequence: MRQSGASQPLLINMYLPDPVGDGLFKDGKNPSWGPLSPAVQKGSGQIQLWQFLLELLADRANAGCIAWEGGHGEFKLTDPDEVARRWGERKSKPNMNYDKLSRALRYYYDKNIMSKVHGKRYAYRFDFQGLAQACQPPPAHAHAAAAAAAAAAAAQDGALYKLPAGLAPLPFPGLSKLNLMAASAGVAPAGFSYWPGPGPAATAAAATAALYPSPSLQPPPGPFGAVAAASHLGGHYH
The note with it: protein: recombinant; tags: N-terminal GST; dsDNA, one strand shown. The method, boiled down:
(§1)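 A tag-only sample was pooled with DNA-barcoded human transcription factors that had been expressed in yeast as GST fusions and captured on glutathione beads. The pools were incubated for 30 min at room temperature with 200 nmole of a random double-stranded 16-mer DNA library in Tris/NaCl/DTT/glycerol buffer, then washed, crosslinked with 0.1% formaldehyde, proximity-ligated (BsaI/T4 ligase, 1 h, 37 °C), PCR-amplified and sequenced on an Illumina NextSeq500. Binding signal is each hexamer's read frequency for a factor divided by its frequency for the tag-only sample.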

A further experiment has as its target ETV5 (Homo sapiens, UniProt P41161 1-510). The note with it: protein: recombinant; tags: N-terminal GST; dsDNA, one strand shown. An outline of the steps:
as §1

The target of another experiment is HSF1 (Homo sapiens, UniProt Q00613 1-529). The note with it: protein: recombinant; tags: N-terminal GST; chain copies: 3; dsDNA, one strand shown. An outline of the steps: as §1
HSF1, sequence (Q00613 whole entry): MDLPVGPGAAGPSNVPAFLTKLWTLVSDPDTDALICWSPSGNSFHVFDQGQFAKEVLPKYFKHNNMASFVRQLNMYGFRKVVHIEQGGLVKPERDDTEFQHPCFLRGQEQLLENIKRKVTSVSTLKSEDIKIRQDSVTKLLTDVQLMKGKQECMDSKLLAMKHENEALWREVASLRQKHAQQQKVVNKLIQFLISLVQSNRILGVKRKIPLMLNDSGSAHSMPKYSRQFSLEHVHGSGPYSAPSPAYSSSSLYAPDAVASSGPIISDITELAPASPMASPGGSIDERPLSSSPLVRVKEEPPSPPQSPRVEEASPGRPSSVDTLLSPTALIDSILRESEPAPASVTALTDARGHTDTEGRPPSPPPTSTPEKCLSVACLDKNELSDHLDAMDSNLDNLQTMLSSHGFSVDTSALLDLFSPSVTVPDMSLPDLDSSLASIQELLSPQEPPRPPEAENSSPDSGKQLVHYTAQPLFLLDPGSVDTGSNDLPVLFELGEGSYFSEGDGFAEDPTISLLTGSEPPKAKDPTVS
The target in a further experiment is T2, SPIC (Homo sapiens, UniProt Q8N5J4 1-248).
T2 sequence: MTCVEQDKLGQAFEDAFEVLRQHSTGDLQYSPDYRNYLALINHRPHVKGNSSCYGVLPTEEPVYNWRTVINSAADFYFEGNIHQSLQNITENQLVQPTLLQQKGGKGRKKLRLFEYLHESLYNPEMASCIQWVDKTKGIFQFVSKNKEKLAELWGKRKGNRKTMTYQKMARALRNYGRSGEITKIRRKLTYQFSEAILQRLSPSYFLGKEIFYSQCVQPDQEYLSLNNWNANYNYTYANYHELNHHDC
Conditions: protein: recombinant; tags: N-terminal GST; dsDNA, one strand shown. The method, boiled down: as §1

The target in another experiment is ELF4 (Homo sapiens, UniProt Q99607 1-663). The note with it: protein: recombinant; tags: N-terminal GST; dsDNA, one strand shown. The method, boiled down: as §1
ELF4, sequence (Q99607 whole entry): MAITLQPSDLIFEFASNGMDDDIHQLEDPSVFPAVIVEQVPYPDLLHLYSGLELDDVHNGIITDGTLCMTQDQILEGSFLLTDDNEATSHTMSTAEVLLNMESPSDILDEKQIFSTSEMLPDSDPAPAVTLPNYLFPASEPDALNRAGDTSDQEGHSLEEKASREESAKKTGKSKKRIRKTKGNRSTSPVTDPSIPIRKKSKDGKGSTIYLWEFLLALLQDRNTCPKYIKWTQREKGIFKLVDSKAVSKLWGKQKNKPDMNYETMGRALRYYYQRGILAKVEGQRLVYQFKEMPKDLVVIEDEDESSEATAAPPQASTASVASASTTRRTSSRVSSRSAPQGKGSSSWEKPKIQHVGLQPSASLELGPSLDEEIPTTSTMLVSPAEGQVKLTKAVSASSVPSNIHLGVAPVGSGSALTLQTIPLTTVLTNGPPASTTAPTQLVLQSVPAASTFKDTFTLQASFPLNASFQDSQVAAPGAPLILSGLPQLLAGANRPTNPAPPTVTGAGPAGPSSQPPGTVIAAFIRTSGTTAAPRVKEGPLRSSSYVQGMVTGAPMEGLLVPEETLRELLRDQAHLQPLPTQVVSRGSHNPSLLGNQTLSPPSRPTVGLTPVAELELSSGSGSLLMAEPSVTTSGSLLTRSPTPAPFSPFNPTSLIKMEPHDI
The target of the next experiment is T3, ELK4 (Homo sapiens, UniProt P28324-2 1-405).
T3 sequence: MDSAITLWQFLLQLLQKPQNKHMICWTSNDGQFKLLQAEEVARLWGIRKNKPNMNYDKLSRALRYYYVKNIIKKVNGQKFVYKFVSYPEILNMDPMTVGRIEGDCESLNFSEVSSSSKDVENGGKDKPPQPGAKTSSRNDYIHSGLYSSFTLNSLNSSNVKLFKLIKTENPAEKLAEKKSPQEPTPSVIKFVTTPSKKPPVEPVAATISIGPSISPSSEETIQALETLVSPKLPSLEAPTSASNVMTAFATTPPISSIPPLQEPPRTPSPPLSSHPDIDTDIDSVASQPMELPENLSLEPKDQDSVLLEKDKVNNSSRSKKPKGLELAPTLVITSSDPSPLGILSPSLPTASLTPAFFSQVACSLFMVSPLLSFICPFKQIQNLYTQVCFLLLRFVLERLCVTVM
Conditions: protein: recombinant; tags: N-terminal GST; dsDNA, one strand shown. The method, boiled down: as §1

The next experiment addresses T4, ETV2 (Homo sapiens, UniProt O00321 1-342).
T4 sequence: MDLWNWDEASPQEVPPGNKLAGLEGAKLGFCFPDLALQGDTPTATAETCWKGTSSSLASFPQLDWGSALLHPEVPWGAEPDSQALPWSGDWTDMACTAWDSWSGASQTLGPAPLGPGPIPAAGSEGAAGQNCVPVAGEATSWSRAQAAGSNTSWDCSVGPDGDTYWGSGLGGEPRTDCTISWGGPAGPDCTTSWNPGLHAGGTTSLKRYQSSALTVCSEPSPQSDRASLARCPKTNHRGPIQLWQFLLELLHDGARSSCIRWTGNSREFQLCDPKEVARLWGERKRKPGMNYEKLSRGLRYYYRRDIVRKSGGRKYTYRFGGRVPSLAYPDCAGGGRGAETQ
The note with it: protein: recombinant; tags: N-terminal GST; dsDNA, one strand shown. The method, boiled down:
as §1

For another experiment, the target named is T5, ELF3 (Homo sapiens, UniProt P78545 1-371).
T5 sequence: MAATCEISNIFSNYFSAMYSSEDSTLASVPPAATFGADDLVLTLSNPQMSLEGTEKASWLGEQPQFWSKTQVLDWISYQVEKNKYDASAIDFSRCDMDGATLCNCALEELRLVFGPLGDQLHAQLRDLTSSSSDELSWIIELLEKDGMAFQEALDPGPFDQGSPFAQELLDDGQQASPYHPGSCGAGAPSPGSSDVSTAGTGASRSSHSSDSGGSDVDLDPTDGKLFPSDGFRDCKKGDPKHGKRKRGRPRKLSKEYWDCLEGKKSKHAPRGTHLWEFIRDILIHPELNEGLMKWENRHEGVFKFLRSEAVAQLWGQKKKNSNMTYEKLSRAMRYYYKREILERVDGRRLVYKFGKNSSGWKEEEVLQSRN
Conditions: protein: recombinant; tags: N-terminal GST; dsDNA, one strand shown. An outline of the steps:
as §1

In a further experiment the target is CRX (Homo sapiens, UniProt O43186 1-299). Conditions: protein: recombinant; tags: N-terminal GST; dsDNA, one strand shown. An outline of the steps: as §1
CRX, sequence (O43186 whole entry): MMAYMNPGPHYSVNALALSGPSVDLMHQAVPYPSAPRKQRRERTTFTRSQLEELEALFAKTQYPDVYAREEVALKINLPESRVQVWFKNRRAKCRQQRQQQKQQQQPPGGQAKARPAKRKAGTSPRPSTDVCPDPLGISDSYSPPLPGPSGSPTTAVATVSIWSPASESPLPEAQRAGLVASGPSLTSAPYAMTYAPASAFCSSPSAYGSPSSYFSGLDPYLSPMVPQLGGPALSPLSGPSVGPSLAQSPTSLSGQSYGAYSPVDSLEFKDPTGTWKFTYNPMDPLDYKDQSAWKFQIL
The target in another experiment is ETV1 (Homo sapiens, UniProt P50549 1-477). The note with it: protein: recombinant; tags: N-terminal GST; dsDNA, one strand shown. An outline of the steps: as §1
ETV1, sequence (P50549 whole entry): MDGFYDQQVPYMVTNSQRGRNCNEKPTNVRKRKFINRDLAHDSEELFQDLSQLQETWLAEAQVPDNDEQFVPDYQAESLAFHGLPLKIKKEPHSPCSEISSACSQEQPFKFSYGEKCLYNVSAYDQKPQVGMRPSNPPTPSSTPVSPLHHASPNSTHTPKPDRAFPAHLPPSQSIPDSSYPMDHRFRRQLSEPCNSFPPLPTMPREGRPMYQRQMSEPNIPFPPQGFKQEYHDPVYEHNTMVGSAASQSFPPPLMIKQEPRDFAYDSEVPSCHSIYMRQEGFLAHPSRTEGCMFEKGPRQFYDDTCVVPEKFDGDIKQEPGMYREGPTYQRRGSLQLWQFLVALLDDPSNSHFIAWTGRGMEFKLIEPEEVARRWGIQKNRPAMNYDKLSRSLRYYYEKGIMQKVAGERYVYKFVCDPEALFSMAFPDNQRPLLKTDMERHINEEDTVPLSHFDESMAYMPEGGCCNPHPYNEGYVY
The target of a further experiment is T6, ERF (Homo sapiens, UniProt P50548 1-548).
T6 sequence: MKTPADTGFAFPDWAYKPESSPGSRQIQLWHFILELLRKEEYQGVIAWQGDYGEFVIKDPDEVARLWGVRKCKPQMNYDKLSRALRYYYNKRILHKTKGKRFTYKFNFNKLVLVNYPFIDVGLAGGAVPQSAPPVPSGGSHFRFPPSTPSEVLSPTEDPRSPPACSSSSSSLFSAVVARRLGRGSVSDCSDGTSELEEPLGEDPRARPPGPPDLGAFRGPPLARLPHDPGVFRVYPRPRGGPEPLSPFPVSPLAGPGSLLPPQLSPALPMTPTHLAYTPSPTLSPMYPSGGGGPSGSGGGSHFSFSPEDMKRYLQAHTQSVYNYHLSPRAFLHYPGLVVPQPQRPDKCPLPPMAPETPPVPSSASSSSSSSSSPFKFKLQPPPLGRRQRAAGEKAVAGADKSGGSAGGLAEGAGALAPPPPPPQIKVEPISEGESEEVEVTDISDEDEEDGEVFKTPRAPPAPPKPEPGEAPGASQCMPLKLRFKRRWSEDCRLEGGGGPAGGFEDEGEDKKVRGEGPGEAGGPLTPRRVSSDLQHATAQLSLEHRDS
The note with it: protein: recombinant; tags: N-terminal GST; dsDNA, one strand shown. The method, boiled down:
as §1

Another experiment addresses T7, ETV3L (Homo sapiens, UniProt Q6ZN32 1-361).
T7 sequence: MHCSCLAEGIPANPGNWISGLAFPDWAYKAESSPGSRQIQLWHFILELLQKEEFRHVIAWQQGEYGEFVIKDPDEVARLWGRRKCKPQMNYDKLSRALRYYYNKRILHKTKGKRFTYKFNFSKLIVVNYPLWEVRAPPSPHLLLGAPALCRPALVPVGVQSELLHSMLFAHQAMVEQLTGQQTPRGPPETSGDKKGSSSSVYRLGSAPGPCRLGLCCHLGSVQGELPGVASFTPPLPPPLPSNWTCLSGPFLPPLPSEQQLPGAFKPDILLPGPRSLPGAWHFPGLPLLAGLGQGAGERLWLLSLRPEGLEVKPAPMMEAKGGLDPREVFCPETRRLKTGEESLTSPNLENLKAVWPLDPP
Conditions: protein: recombinant; tags: N-terminal GST; dsDNA, one strand shown. The method, boiled down: as §1

The target in a further experiment is T8, ETS2 (Homo sapiens, UniProt P15036 1-469).
T8 sequence: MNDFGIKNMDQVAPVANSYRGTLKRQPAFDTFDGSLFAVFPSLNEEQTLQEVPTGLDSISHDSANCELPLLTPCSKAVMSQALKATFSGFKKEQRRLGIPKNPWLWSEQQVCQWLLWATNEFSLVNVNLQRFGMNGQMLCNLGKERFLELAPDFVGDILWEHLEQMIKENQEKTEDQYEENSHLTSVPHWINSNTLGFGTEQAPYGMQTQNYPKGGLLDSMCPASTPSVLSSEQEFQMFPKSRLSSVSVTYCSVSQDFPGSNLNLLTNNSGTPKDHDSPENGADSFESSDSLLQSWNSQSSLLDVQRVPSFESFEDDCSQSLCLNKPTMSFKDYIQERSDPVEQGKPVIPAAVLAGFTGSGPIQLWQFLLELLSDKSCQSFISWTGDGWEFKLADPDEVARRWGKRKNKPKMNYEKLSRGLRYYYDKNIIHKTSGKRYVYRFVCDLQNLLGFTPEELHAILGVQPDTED
The note with it: protein: recombinant; tags: N-terminal GST; dsDNA, one strand shown. An outline of the steps:
as §1

Another experiment has as its target T9, SPDEF (Homo sapiens, UniProt O95238 1-335).
T9 sequence: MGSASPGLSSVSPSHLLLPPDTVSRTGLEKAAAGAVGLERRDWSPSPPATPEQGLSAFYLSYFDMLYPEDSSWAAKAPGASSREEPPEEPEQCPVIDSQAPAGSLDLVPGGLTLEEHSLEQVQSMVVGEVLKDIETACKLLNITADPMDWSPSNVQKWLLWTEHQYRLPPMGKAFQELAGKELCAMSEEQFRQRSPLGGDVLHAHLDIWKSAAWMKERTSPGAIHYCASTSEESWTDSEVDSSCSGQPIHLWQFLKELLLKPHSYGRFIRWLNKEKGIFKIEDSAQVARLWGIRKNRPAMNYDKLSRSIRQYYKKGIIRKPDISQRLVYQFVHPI
The note with it: protein: recombinant; tags: N-terminal GST; dsDNA, one strand shown. The method, boiled down:
as §1

In a further experiment the target is T10, ETV7 (Homo sapiens, UniProt Q9Y603 1-341).
T10 sequence: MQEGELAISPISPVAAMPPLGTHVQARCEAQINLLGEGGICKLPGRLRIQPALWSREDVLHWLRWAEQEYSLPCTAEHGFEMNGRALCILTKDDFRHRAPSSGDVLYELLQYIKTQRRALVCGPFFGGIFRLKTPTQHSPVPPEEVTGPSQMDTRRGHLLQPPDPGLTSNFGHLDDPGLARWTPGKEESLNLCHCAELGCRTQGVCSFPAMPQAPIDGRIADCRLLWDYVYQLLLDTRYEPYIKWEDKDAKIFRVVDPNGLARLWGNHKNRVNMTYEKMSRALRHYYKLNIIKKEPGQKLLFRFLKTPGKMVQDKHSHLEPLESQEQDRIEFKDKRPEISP
The note with it: protein: recombinant; tags: N-terminal GST; dsDNA, one strand shown. An outline of the steps:
as §1

The next experiment deals with T11, ELF5 (Homo sapiens, UniProt Q9UKW6-2 1-255).
T11 sequence: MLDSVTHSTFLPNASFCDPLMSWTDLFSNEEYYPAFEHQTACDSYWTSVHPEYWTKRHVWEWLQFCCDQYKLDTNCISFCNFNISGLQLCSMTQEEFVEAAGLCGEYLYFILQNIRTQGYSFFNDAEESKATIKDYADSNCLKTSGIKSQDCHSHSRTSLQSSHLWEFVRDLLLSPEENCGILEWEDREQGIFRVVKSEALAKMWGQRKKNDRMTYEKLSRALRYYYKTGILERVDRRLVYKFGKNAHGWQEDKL
The note with it: protein: recombinant; tags: N-terminal GST; dsDNA, one strand shown. An outline of the steps: as §1

The next experiment has as its target T12, ETV3 (Homo sapiens, UniProt P41162-2 1-143).
T12 sequence: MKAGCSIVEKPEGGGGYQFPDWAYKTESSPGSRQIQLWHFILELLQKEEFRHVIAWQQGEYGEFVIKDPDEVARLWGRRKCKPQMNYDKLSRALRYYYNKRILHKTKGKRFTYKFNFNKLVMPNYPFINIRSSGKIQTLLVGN
Conditions: protein: recombinant; tags: N-terminal GST; dsDNA, one strand shown. The method, boiled down: as §1

For a further experiment, the target named is ETV6 (Homo sapiens, UniProt P41212 1-452). Conditions: protein: recombinant; tags: N-terminal GST; dsDNA, one strand shown. The method, boiled down: as §1
ETV6, sequence (P41212 whole entry): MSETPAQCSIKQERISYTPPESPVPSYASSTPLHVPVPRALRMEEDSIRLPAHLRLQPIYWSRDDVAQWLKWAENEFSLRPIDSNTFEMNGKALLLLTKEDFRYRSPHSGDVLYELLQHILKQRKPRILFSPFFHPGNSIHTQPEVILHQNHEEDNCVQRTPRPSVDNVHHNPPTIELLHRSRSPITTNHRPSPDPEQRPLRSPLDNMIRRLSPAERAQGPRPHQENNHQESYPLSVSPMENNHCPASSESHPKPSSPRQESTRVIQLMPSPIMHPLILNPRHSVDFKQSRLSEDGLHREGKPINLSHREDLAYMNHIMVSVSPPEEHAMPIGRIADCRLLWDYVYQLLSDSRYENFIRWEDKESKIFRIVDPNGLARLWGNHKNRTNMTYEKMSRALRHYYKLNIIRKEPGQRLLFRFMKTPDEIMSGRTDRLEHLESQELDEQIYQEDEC

ETV5, sequence (P41161 whole entry): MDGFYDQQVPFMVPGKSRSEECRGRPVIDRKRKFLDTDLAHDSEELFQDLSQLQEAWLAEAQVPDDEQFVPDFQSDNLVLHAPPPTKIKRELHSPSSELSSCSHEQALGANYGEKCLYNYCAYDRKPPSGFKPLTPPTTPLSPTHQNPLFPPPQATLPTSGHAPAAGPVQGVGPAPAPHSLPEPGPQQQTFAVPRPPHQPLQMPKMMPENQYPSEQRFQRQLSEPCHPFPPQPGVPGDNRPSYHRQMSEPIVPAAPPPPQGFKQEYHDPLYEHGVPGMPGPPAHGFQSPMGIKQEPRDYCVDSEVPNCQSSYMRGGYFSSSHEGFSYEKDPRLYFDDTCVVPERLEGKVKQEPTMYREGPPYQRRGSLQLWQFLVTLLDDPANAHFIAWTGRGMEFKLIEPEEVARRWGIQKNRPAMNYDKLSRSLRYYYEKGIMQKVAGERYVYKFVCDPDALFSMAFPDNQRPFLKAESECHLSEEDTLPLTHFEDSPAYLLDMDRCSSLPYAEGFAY

In the case of GCTTGC, the binding signal with FEV is 1.2 fold enrichment (6-mer frequency, TF over GST control); in the experiment with ETV5 it was 1.22 fold enrichment (6-mer frequency, TF over GST control); with HSF1, 1.1 fold enrichment (6-mer frequency, TF over GST control); with SPIC, 1.44 fold enrichment (6-mer frequency, TF over GST control); with ELF4, 1.09 fold enrichment (6-mer frequency, TF over GST control); with ELK4, 1.34 fold enrichment (6-mer frequency, TF over GST control). Also, the binding signal in the experiment with ETV2 is 1.31 fold enrichment (6-mer frequency, TF over GST control); with ELF3, 1.03 fold enrichment (6-mer frequency, TF over GST control); with CRX, 1.14 fold enrichment (6-mer frequency, TF over GST control); with ETV1, 1.25 fold enrichment (6-mer frequency, TF over GST control); with ERF it was 1.24 fold enrichment (6-mer frequency, TF over GST control); in the experiment with ETV3L it was 1.29 fold enrichment (6-mer frequency, TF over GST control). For the same sequence, the binding signal with ETS2 is 1.24 fold enrichment (6-mer frequency, TF over GST control); with SPDEF it was 1.22 fold enrichment (6-mer frequency, TF over GST control); in the experiment with ETV7 it was 1.21 fold enrichment (6-mer frequency, TF over GST control); in the experiment with ELF5, 1.03 fold enrichment (6-mer frequency, TF over GST control); with ETV3, 1.19 fold enrichment (6-mer frequency, TF over GST control); with ETV6 it was 1.15 fold enrichment (6-mer frequency, TF over GST control).

For the origin of these results see article PMC7862700, “An all-to-all approach to the identification of sequence-specific readers for epigenetic DNA modifications on cytosine”.
